Tau fluor counter = counter-screen for tau fibril formation inhibitors | Potency, µM (series often up to 57.7 µM), for the others: top-dose activity change, negative = decrease | tau K18 P301L Alexa594 fluorescence, heparin fibrillization | actives 0.93% (n = 280,000); also: nearly all actives have a fitted effect of over 55% in size
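Human K18 P301L tau (15 uM unlabeled plus 0.24 uM Alexa 594-labeled, final) in 100 mM sodium acetate pH 7 was mixed with compound and 20 uM heparin and incubated 6 hr at 37 C.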
Tau fibril ThT = inhibitors of human tau fibril formation, thioflavin T binding; recombinant tau K18 P301L, heparin-induced fibrillization, ThT fluorescence; Potency, µM (doses to about 57.4 µM), for the others: at the highest dose activity, negative = inhibition, usual class: inhibitors; actives 2.1% (n = 270,000); also: nearly all actives have a fitted effect of over 55% in size
Target sequence (P10636 561-689 P618L limits assumed): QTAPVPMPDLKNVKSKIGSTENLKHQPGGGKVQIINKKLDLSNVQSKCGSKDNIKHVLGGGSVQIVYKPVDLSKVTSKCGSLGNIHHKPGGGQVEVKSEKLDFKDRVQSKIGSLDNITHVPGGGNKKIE
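Using a mix of unlabeled (15 uM) and Alexa 594-labeled (0.24 uM) tau K18 P301L, heparin-triggered fibrillization over 6 hr at 37 C was scored by ThT fluorescence.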
Sfp PPTase inh = Sfp phosphopantetheinyl transferase inhibition; Biochemical Sfp PPTase activity, qHTS; Potency, µM, for inactives: largest response in the series, negative = inhibition, most hits filed as inhibitors; actives 3.5% (n = 310,000); Q9F4F7;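 also: the enzyme is Sfp with the accession as filed and its product quenches rhodamine fluorescence; 0% = enzyme reaction without inhibitor and -100% = no enzyme wells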
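Buffer: 50 mM Hepes-Na pH 7.6, 10 mM MgCl2, 0.01% Nonidet P-40, 0.01% BSA. Enzyme 15 nM, pre-exposed to compound 15 min; substrates then added and fluorescence change tracked over 30 min.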
PLK1 PBD block = blocks phosphopeptide binding to human PLK1 polo-box domain. P53350. Plk1 PBD binding of FITC phosphopeptide, fluorescence polarization. Potency, µM, without a hit: max response, negative = inhibition, hits mostly inhibitors. actives 2.8% (n = 360,000). AID 720504; also: series mostly up to about 57 µM; nearly all actives have a fitted effect of over 65% in size
VDR inhibitor = blocks the human vitamin D receptor. actives 0.93% (n = 400,000). VDR-SRC2-3 peptide fluorescence polarization, 2 h. Potency, µM, for the others: max response, negative = inhibition, actives largely listed as inhibitors
Target sequence (P11473 whole entry, looked up): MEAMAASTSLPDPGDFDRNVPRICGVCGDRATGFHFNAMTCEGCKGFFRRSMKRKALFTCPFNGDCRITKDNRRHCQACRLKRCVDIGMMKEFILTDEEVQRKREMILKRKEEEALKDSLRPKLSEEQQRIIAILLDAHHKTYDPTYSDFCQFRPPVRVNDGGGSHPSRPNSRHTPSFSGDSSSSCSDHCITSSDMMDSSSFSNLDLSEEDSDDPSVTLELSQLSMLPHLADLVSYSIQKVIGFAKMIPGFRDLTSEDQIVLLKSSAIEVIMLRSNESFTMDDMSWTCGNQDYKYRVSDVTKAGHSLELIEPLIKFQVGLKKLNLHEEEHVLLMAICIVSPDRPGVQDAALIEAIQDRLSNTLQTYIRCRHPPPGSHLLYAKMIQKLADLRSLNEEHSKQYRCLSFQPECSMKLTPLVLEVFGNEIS
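After 23 nl compound addition and a short centrifugation, plates sat for 2 hours at ambient temperature; polarization of fluorescence then indicated loss of VDR binding to peptide SRC2-3.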
Tau fibril FP = inhibitors of human tau fibril formation. Potency, µM (highest dose often 57.7 µM), for the others: top-dose activity, negative = inhibition, usual class: inhibitors. P10636. K18 P301L tau heparin fibrillization, Alexa594 FP, 6 h. AID 1468. actives 0.39% (n = 280,000); also: nearly all actives have a fitted effect of over 55% in size
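Quantitative HTS format: compounds meet 15 uM recombinant K18 P301L tau and Alexa 594-tau tracer in 100 mM sodium acetate pH 7; 20 uM heparin triggers fibrillization at 37 C over 6 hr; FP gives the signal.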
* marks the source's active call; other numbers are inactive results; ? = inconclusive; . = no result shown; [ ] = another dose, or the depositor's remark. This is a sample that favours compounds with a hit; in the whole collection about 6% have one here. Calls follow the shape of the dose curve; as a rule, active = well fitted curve in the direction sought with a large enough effect; inconclusive = small, poorly fitted or top-dose-only effect, or another doubt; inactive = no such curve, though single readings can be large; an effect the other way counts as inactive or inconclusive. Unless noted, % is scaled to controls: 0 for no effect and ±100 for the full control effect; potency is read from the fitted curve at half-maximal effect.

SMILES | Tau fluor counter | Tau fibril ThT | Sfp PPTase inh | PLK1 PBD block | VDR inhibitor | Tau fibril FP
N#Cc1c2c(c(-c3ccccc3Cl)[nH]c1=S)CCCC2 | 9% | -12% | ? | 17µM* | 3% | 0%
COc1ccccc1NS(=O)(=O)c1cc(NC(C)=O)ccc1N1CCCCC1 | ? | -2% | 45µM* | 9.5µM* | ? | -12%
CN(C)CCCn1cc(C2=C(c3c[nH]c4ccccc34)C(=O)NC2=O)c2ccccc21 | 20µM*[quencher] | 13µM* | -14% | . | ? | 2%
Cc1cc(=O)n(CC(=O)N2CCN(c3ccc(F)cc3)CC2)c2c1c(C)nn2C | -6% | -6% | . | . | -10% | 3%
COc1ccc(NC(=O)C2CCN(C(=O)Nc3ccccc3)CC2)cc1S(=O)(=O)N(C)C | . | . | . | -3% | -6% | .
O=S(=O)(/C=C/C=C/S(=O)(=O)c1ccccc1)c1ccccc1 | . | . | . | 2.7µM* | ? | .
Cc1ccc(S(=O)(=O)c2ccc([N+](=O)[O-])cn2)cc1 | . | . | ? | ? | 25µM* | .
CC(=O)Nc1ccc(SC(C)C(=O)NC(N)=O)cc1 (stereo not drawn) | -10% | -10% | -6% | 24µM* | -20% | -6%
Cc1ccc(C(Nc2ccccn2)c2ccc3cccnc3c2O)cc1 (stereo not drawn) | -24% | ? | . | . | ? | 9%
CCN(c1ccccc1)c1cc(C)nc2nc(C)nn12 | 6% | 3% | 14% | -4% | -1% | -5%
COc1ccccc1NC(=O)Nc1ccc(Cl)c(S(=O)(=O)Nc2ccccc2OC)c1 | 3.2µM*[quencher] | -6% | 10% | -2% | -4% | 28µM*
c1ccc(Cc2nnc3sc(-c4ccncc4)nn23)cc1 | 5% | -7% | -67% | ? | 4% | 0%
O=C(O)c1cnc(-c2ccccc2)nc1Sc1ccc(Cl)cc1Cl | 0% | -4% | 15% | 27µM* | ? | -1%
CSCCC(c1nc2ccccc2[nH]1)n1c(-c2ccc3ncccc3c2)nc2ccccc21 (stereo not drawn) | . | . | . | -2% | . | .
CCOc1cc(-c2cc(-c3ccccc3)nc(N)c2C#N)ccc1O | ? | -23% | -17% | -3% | 6% | -13%
CCOc1ccc(-c2cc(NC(=O)Nc3ccccc3C(F)(F)F)c(C(=O)OC)s2)cc1 | -23% | -10% | . | . | 9% | -5%
C/C(CC(=O)Nc1ccc(Cl)c(C(F)(F)F)c1)=N\NC(=O)c1cc2ccccc2cc1O | 16µM*[quencher] | 13µM* | 21% | ? | 9% | -5%
Cn1ncc2c(Nc3ccc(O)cc3)nc(Cl)nc21 | -17% | -14% | 12% | ? | 17% | 14%
COc1ccc(C(=O)NC(=S)Nc2ccc([N+](=O)[O-])cc2C)cc1OC | -22% | ? | 56µM* | -8% | -4% | -4%
CC(C)C(c1nnnn1C(C)(C)C)N1CCN(c2cccc(Cl)c2)CC1 (stereo not drawn) | -12% | -17% | 8% | 3µM* | -3% | -1%
COc1cc(/C=N/Nc2nc3ccccc3s2)ccc1OC(=O)c1ccccc1F | 7.1µM*[quencher] | ? | 4% | -2% | 1% | 12%
CCCCCCC=C1CCC(CN2CCCC2)C1=O (stereo not drawn) | . | . | . | 3.4µM* | . | .
COc1ccc(-c2cc(C)nc(SCc3cccc(C(=O)O)c3)n2)cc1 | 1% | 1% | 1% | -9% | 2% | 5%
CN(C)Cc1nc2c([nH]1)c(=O)n(C)c(=O)n2C | -2% | -5% | 56µM* | 5% | -13% | -8%
COc1ccc(Nc2cc(C(=O)NCCCN(C)Cc3ccccc3)c3ccccc3n2)cc1 | 13µM*[quencher] | ? | . | . | 6% | ?
SMILES | Tau fluor counter | Tau fibril ThT | Sfp PPTase inh | PLK1 PBD block | VDR inhibitor | Tau fibril FP
COc1cc(-c2cc(C(=O)Nc3ccc(S(=O)(=O)Nc4ncccn4)cc3)c3ccccc3n2)cc(OC)c1OC | -23% | -18% | 11% | 27µM* | ? | -8%
CN1CCN(c2ncc3nc(-c4cccc(C#N)c4)c(=O)n(CCC#N)c3n2)CC1 | . | . | 9% | . | 3% | .
O=C(c1ccc2nc(Cc3ccccc3F)oc2c1)N1CC[C@H](O)C1 | . | . | 13% | 24µM* | ? | .
CCc1ccc2c(c1)c1nc(C)sc1n2CC | -26% | 25µM* | 28µM* | -8% | ? | ?
N=c1oc2ccc3ccccc3c2cc1C(N)=S | -14% | ? | ? | 24µM* | -22% | 3%
NC(=O)c1ccsc1NC(=O)c1cccs1 | . | . | . | 2% | 13% | .
CCCCN(C)C(=O)Cn1cnc2sc(C)c(S(=O)(=O)N3CCC(C)CC3)c2c1=O | -14% | -1% | . | . | -14% | ?
Cc1ccc(NCC(O)C(O)C(O)CO)cc1C (stereo not drawn) | -5% | -12% | 10% | -4% | 13% | -9%
O=[N+]([O-])c1ccc(N2CCCC2)c([N+](=O)[O-])c1 | . | . | . | 8% | . | .
CCOC(=O)N1CCc2c(sc3c2C(=O)NC(c2cc(OC)c(O)c(OC)c2)N3)C1 (stereo not drawn) | -16% | 11µM* | . | . | 0% | 1%
CC(=O)Nc1ccc(/C=C/c2nc3ccccc3[nH]c2=O)cc1 | . | . | -2% | 13% | 9% | .
O=C(Nc1ccc(Br)cc1)c1cc(-c2ccncc2)nc2ccccc12 | . | . | . | 2% | 12% | .
O=C(CN1CCCc2ccccc21)NC(=O)NC1CCCCC1 | -22% | -14% | ? | 27µM* | -28% | -7%
Cc1cc(C)c(NC(=O)Cn2c(=O)n(CC3CCCO3)c(=O)c3ccccc32)c(C)c1 (stereo not drawn) | -1% | 5% | . | . | -13% | -4%
Cn1nc(C(=O)NCC(=O)Nc2ccc(F)c(F)c2)ccc1=O | . | . | . | -11% | . | .
CC(/C=N/NC(=O)c1cc(C(C)C)[nH]n1)=C\c1ccccc1 | -7% | ? | 20% | 30µM* | -19% | 1%
Cc1cccc(NC(=O)CSc2ccc(-c3ccco3)nn2)c1C | -9% | -22% | 22µM* | -14% | -19% | -4%
CCOC(=O)c1cc(-c2ccccc2)n(CCC(=O)Nc2ccc(C(F)(F)F)cc2)c1C | ? | 1% | . | . | 14% | ?
CC1(C)CC(=O)c2cc(C(=O)Nc3ccc(Br)cc3)c(=O)n(-c3ccc(Cl)cc3)c2C1 | -3% | 1% | . | . | -1% | -6%
C[C@H](NC(=O)[C@@H]1CCCN1C(=O)[C@@H]1CCCN1C(=O)c1cccc2ccccc12)c1ccccc1 | . | . | . | 3% | . | .
COC(=O)N1CCC2(CC1)CCN(c1ccccc1)CC2 | . | . | 8% | . | 3% | .
CCN(CC)S(=O)(=O)c1cccc(C(=O)NC(C(=O)Nc2nnc(C3CC3)s2)C(C)C)c1 (stereo not drawn) | 9% | 13% | -2% | 27µM* | 12% | 3%

Assay outcomes as filed in PubChem.
